{
  "source": "PubChem BioAssay (NCATS)",
  "note": "“And” between values parts separate entries of the source, which are not always exact repeats. Equal values may be shown once. Records with an inconclusive call do not appear. The source made the active and inactive calls. Calls come from the whole dose curve; as a rule, active = well fitted activation curve with a large enough effect; inconclusive = small, poorly fitted or top-dose-only effect; inactive = flat fitted curve, though single readings scatter. Potency is the fitted concentration of half-maximal effect.",
  "data": [
    {"experiment": "Cellular Toxicity (caspase-3) H-4-II-E (AID 663);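 for caspase-3 activation: cells exposed to compound for 16 hr before readout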", "conditions": "H-4-II-E rat hepatoma; Potency: caspase-3 activation; caspase-3 activation: at 92.2 µM (top of the series), scaled: DMSO 0%, 100 µM tamoxifen 100%", "text": "NIH Chemical Genomics Center [NCGC]\nNIH Molecular Libraries Screening Centers Network [MLSCN]\nNational Institutes of Environmental Health Sciences [NIEHS]\nNational Toxicology Program [NTP]\nWe have developed a 1536-well cell-based assay for quantitative high throughput screening (qHTS) against a number of cell lines to determine in vitro caspase 3/7 of small molecules. This particular assay uses the H-4-II-E cell line which is derived from rat hepatoma.\nNCGC Assay Protocol Summary:\nThe Caspase-Glo 3/7 assay (Promega) is a homogeneous method to measure caspase-3 and caspase-7 activities in cultured cells. The quantitation of caspase 3/7 activity is based on the cleavage of a peptide-aminoluciferin substrate. After caspase cleaves the substrate the free aminoluciferin is liberated and serves as the substrate of luciferase, which generates the light. The luminescent signal is proportional to amount of caspase 3/7 activity present.\nUsing the Caspase-Glo 3/7 assay, the amount of caspase 3/7 activity was measured in the H-4-II-E cell line with complete culture medium following compound treatment for 16 hours. The assay was performed in opaque white 1536-well plates. In the screen, tamoxifen and doxorubicin were used as positive controls. Library compounds were measured for their ability to cause the activation of caspase 3/7 in the cell line, as reflected by an increase in luminescence signal, in a concentration-dependent manner. Data were normalized to the controls for basal activity (DMSO only) and 100% stimulation (100 uM tamoxifen). AC50 values were determined from concentration-response data modeled with the standard Hill equation.\nqHTS protocol for caspase 3/7 assay in H-4-II-E cells\n[Step] [Parameter] [Value] [Description]\n1. Reagent; 5 uL; 1500 H-4-II-E cells/well\n2. Time; 5 hr; 37 °C incubation\n4. Controls; 23 nL; Tamoxifen 0.23 uM to 100 uM & Doxorubicin 7.0 pM to 100 uM\n5. Time; 16 hr; 37 °C incubation\n6. Reagent; 5 uL; Caspase-Glo 3/7 reagent\n7. Time; 20 min; Room Temperature\n8. Detection; Luminescence; Viewlux plate reader\nKeywords: caspase 3/7, apoptosis, H-4-II-E cell line, luminescence, NTPHTS, NTPHTS_NCGC, NIEHS, EPA, DSSTox, MLSMR, MLSCN, NIH Roadmap, qHTS, NCGC", "values": [
      {"smiles": "CC/C(=C(\\c1ccccc1)c1ccc(OCCN(C)C)cc1)c1ccc(O)cc1", "caspase-3 activation": "124% (active)"},
      {"smiles": "C/C=C1\\C(=O)C[C@H]2[C@@H]3CCC4=CC(=O)CC[C@]4(C)[C@H]3CC[C@]12C", "caspase-3 activation": "22.9% (inactive)"},
      {"smiles": "CO[C@H]1/C=C/O[C@@]2(C)Oc3c(C)c(O)c4c(O)c(c5c(c4c3C2=O)NC2(CCN(CC(C)C)CC2)N=5)=NC(=O)/C(C)=C\\C=C\\[C@H](C)[C@H](O)[C@@H](C)[C@@H](O)[C@@H](C)[C@H](OC(C)=O)[C@@H]1C", "caspase-3 activation": "2.28% (inactive)"},
      {"smiles": "c1ccc2c(c1)ccc1cc3c(ccc4ccccc43)cc12", "caspase-3 activation": "-1.53% (inactive)"},
      {"smiles": "Cc1ccc(S(=O)(=O)Oc2ccc(N=Nc3ccc(-c4ccc(N=Nc5c(O)ccc6cc(S(=O)(=O)O)cc(S(=O)(=O)O)c56)c(C)c4)cc3C)cc2)cc1", "caspase-3 activation": "-0.204% (inactive)"},
      {"smiles": "O=[N+]([O-])c1cc([N+](=O)[O-])c2ccc(S(=O)(=O)O)cc2c1O", "caspase-3 activation": "0.036% (inactive)"},
      {"smiles": "ClC1=C(Cl)C(Cl)(Cl)C(Cl)=C1Cl", "caspase-3 activation": "4.97% (inactive)"},
      {"smiles": "O=Cc1ccc(Cl)c(Cl)c1", "caspase-3 activation": "0.309% (inactive)"},
      {"smiles": "c1ccc2c(c1)-c1cccc3c1c-2cc1ccccc13", "caspase-3 activation": "11.1% (inactive)"},
      {"smiles": "Nc1ccc2cc3ccccc3cc2c1", "caspase-3 activation": "-0.822% (inactive)"},
      {"smiles": "O=C=Nc1ccc(Cc2ccc(N=C=O)cc2)cc1", "caspase-3 activation": "1.23% (inactive)"},
      {"smiles": "CCCCCC/C(C=O)=C\\c1ccccc1", "caspase-3 activation": "0.146% (inactive)"},
      {"smiles": "CN1[C@H]2CC(OC(=O)[C@H](CO)c3ccccc3)C[C@H]1[C@H]1O[C@H]12", "note": "(stereo not given in full)", "caspase-3 activation": "0.771% (inactive) and -1.21% (inactive)"},
      {"smiles": "Cc1cc(O)c(C(C)(C)C)cc1Sc1cc(C(C)(C)C)c(O)cc1C", "Potency": "31.6 µM (active)"},
      {"smiles": "O=C1OC(O)C(C(Cl)Cl)=C1Cl", "note": "(stereo not given)", "caspase-3 activation": "24.6% (inactive)"},
      {"smiles": "Cc1cccc(O)c1C", "caspase-3 activation": "0.768% (inactive)"},
      {"smiles": "O=C(/C=C/c1ccc(O)c(O)c1)OC1C[C@](O)(C(=O)O)C[C@@H](O)[C@H]1O", "note": "(stereo not given in full)", "caspase-3 activation": "0.575% (inactive) and -0.278% (inactive)"},
      {"smiles": "CCC(C)Nc1ccc(NC(C)CC)cc1", "note": "(stereo not given)", "caspase-3 activation": "-5.35% (inactive)"},
      {"smiles": "O=C(OCC(COC(=O)c1ccccc1)(COC(=O)c1ccccc1)COC(=O)c1ccccc1)c1ccccc1", "caspase-3 activation": "-0.12% (inactive)"},
      {"smiles": "C=C(C)c1ccccc1", "caspase-3 activation": "1.07% (inactive)"},
      {"smiles": "CNc1ccc(O)cc1", "caspase-3 activation": "-5.23% (inactive)"},
      {"smiles": "O=C1OC2(c3cc(Br)c(O)c(Br)c3Oc3c2cc(Br)c(O)c3Br)c2c(Cl)c(Cl)c(Cl)c(Cl)c21", "caspase-3 activation": "-0.639% (inactive)"},
      {"smiles": "Oc1ccc2cc(SSc3ccc4cc(O)ccc4c3)ccc2c1", "caspase-3 activation": "4.17% (inactive)"},
      {"smiles": "CN(C)c1ccc(C2(c3ccc(N(C)C)cc3)OC(=O)c3cc(N(C)C)ccc32)cc1", "caspase-3 activation": "0.305% (inactive)"},
      {"smiles": "Cc1cc(Nc2ccc(O)cc2)ccc1N", "caspase-3 activation": "20.7% (inactive)"}
    ]}
  ]
}
